In the supplement of paper PMC6555819:

How the values were obtained:
Assay in all cases: PBM binding z-score (relative to random genomic background probes); higher = stronger binding; sequences stand for … in GC…GCGATTGACAGCGTAGAATGAAGG
[1] = tested on: FXR:RXRa (NR concentration 270 nM, RXRa partner concentration 90 nM)
How it was run: (§1)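 On custom Agilent 4×180K arrays, double-stranded probes with 34-nt variable regions carried direct-repeat seeds, single-nucleotide variants, half-site ablations or random human genomic background. Ligand-free nuclear receptor dimers were applied for 1 h, and binding was read with antibodies against each partner (one per run). Binding z-scores come from regression-normalized fluorescence, with the random background probes as reference.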

[2] = tested on: LXRa:RXRa (NR concentration 270 nM, RXRa partner concentration 90 nM)
How it was run: as §1

[3] = tested on: LXRa homodimer (NR concentration 270 nM)
How it was run: as §1

[4] = tested on: LXRb:RXRa (NR concentration 270 nM, RXRa partner concentration 90 nM)
How it was run: as §1

[5] = tested on: LXRb homodimer (NR concentration 270 nM)
How it was run: as §1

[6] = tested on: PPARa:RXRa (NR concentration 270 nM, RXRa partner concentration 90 nM)
How it was run: as §1

[7] = tested on: PPARg:RXRa (NR concentration 180 nM, RXRa partner concentration 90 nM)
How it was run: as §1

[8] = tested on: PPARg:RXRa 270nM:90nM, anti-RXR (NR concentration 270 nM, RXRa partner concentration 90 nM)
How it was run: as §1

[9] = tested on: PPARg:RXRa 30nM:10nM, anti-RXR (NR concentration 30 nM, RXRa partner concentration 10 nM)
How it was run: as §1

[10] = tested on: PPARg:RXRa 90nM:30nM, anti-RXR (NR concentration 90 nM, RXRa partner concentration 30 nM)
How it was run: as §1

[11] = tested on: PPARg:RXRa DBDmut IVT, anti-RXR (DBD mutation: RXRa K156A/R161A, NR concentration 270 nM, RXRa partner concentration 90 nM)
How it was run: as §1

[12] = tested on: PPARg:RXRa IVT, anti-PPARg (NR concentration 270 nM, RXRa partner concentration 90 nM)
How it was run: as §1

[13] = tested on: PPARg DBDmut:RXRa IVT, anti-PPARg (DBD mutation: PPARg1 K132A/R137A, NR concentration 270 nM, RXRa partner concentration 90 nM)
How it was run: as §1

[14] = tested on: PPARg DBDmut IVT, anti-PPARg (DBD mutation: PPARg1 K132A/R137A, NR concentration 270 nM)
How it was run: as §1

[15] = tested on: PPARg homodimer (NR concentration 180 nM)
How it was run: as §1

[16] = tested on: PXR:RXRa (NR concentration 270 nM, RXRa partner concentration 90 nM)
How it was run: as §1

[17] = tested on: PXR homodimer (NR concentration 270 nM)
How it was run: as §1

[18] = tested on: RARa:RXR (NR concentration 270 nM, RXRa partner concentration 90 nM)
How it was run: as §1

[19] = tested on: RARa homodimer (NR concentration 270 nM)
How it was run: as §1

[20] = tested on: RARb:RXRa (NR concentration 270 nM, RXRa partner concentration 90 nM)
How it was run: as §1

Sequence	PBM binding z-score [1]	PBM binding z-score [2]	PBM binding z-score [3]	PBM binding z-score [4]	PBM binding z-score [5]	PBM binding z-score [6]	PBM binding z-score [7]	PBM binding z-score [8]	PBM binding z-score [9]	PBM binding z-score [10]	PBM binding z-score [11]	PBM binding z-score [12]	PBM binding z-score [13]	PBM binding z-score [14]	PBM binding z-score [15]	PBM binding z-score [16]	PBM binding z-score [17]	PBM binding z-score [18]	PBM binding z-score [19]	PBM binding z-score [20]
TTTTGTAGATCAAGCAGGTTAAGAAAGCCTGAGT	-0.215	-0.0979	0.00472	0.194	-0.0652	0.567	-0.416	0.238	0.224	-0.0432	0.762	1.22	1.82	1.21	0.487	0.303	0.386	0.469	0.538	0.329
CCGACTGGGGCATAAGGTTATCATAAGCCAGCCC	0.297	0.921	-0.134	0.498	-1.15	1.94	2.31	3.06	1.39	3.18	2.88	3.27	-0.987	-0.567	1.33	0.386	0.0103	1.34	-0.22	1.32
TCGAGTAGGTTAACAATGGGGCATTCAGCTTTCT	0.324	3.77	-0.204	1.79	-0.704	1.59	0.576	1.22	1.31	1.29	3.65	2.78	0.124	0.191	0.25	0.403	-0.277	0.753	-0.553	0.976
TCATATACGTAAAAGGTGAAAGTCGGTGTGGTAA	1.58	1.77	0.215	1.7	0.467	2.81	1.68	3.88	4.6	4.19	2.65	1.71	2.06	2.25	1.84	1.35	0.642	1.89	1.88	1.9
TCATATATGTAAAGGTGAAAGTCGAACGATATGA	0.775	1.41	-0.143	1.2	-0.14	2.68	2.6	3.13	3.73	3.47	1.83	1.99	1.26	0.868	0.62	0.981	-0.319	1.78	0.741	1.96
GGACCGAGGGCATTCGAGTTGATAGCATGGCGAT	1.26	1.86	-0.0835	0.133	-1.34	0.952	0.4	0.0586	-0.851	-0.483	0.308	0.267	-0.812	-0.98	-0.223	4.17	1.3	0.835	-0.77	1.88
CCTAGTTGGTCAGGAGGTCACACAGCGGATATGA	4.26	3.54	2.17	3.55	0.887	4.36	3.51	4.15	1.76	3.56	1.92	3.62	0.997	0.401	5.93	4.51	2.55	5.39	3.77	3.81
CCAGACAGGTGAAAGGTAACTCAATCTGGTACGC	0.545	0.735	-0.0709	1.09	-0.161	3.43	5.5	6.13	3.94	5.99	2.13	2.83	-0.064	-0.205	1.32	1.09	0.164	2.31	0.578	1.11
CACGAAAGGTCGGTTGAGGTGAGTATACGGATAA	2.53	2.25	0.0219	1.7	0.387	3	0.823	1.36	0.246	0.906	0.197	1.19	1.19	0.977	1.22	3.42	0.224	2.96	0.255	3.18
CAAACTAGGTCACCGGACGGTCAAAGTCCGCATG	4.83	4.33	1.97	3.09	0.428	5.37	9.09	7.27	5.34	6.89	8.62	8.82	3.09	1.22	4.69	2.54	0.265	3.73	0.94	4.7
TAGCCTAGGTCATGGGCAAGTATACCACGCGAAC	4.43	3.35	0.241	2.46	-0.306	4.37	3.93	3.3	0.879	2.22	1.64	3.48	-0.144	0.186	1.13	1.51	-0.303	2.48	-0.000605	4.09
CCGACTGGGGCAGAAAGGTAACCATACCATCCGG	-0.151	-0.447	-0.528	-0.363	-1.18	0.647	1.05	1.25	-0.0627	0.913	1.07	1.73	-0.318	-1.27	0.0459	-0.419	-0.488	-0.0683	-0.0732	0.706
GTACCAAGGTGAATAGGTCGTTGTTGAGTAGGCG	0.827	0.686	-0.152	0.303	-0.821	2.07	1.18	1.21	0.0125	0.678	1.9	2.74	0.246	-0.308	1.31	0.708	-0.604	1.5	0.154	1.91
TGTCAAAGTTCAATGGTAACGTAAGTATCCACAC	5.2	5.16	2.81	3.03	0.934	4.31	6.86	6.53	4.18	6.12	-0.339	3.53	0.89	1.61	2.42	3.89	2.86	2.38	1.11	4.58
CGTCAAAGTTCAAGGTAACTTAACAGAAAGCAGC	6.07	5.46	2.56	3.35	0.919	4.5	4.23	4.97	1.81	3.84	0.535	1.52	0.657	0.0202	2.33	3.79	2.37	3.17	1.69	4.89
TCTCGTAGATCAAAGGTTAAGAAAGCCGAAGCCT	1.56	1.85	-0.119	1.9	-0.471	3.46	4.19	5.74	4.84	6	1.73	1.46	-0.063	-0.642	0.726	1.89	-0.203	2.71	0.027	1.69
CCTAGCAGGCCAGGGTCACGCAAGCATTTCGCTT	4.27	3.3	-0.658	3.24	-0.358	4.73	3.11	3.95	0.595	2.58	-0.356	1.95	-1.04	-1.59	1.16	3.96	-0.56	4.99	-0.191	3.4
TCTACTTGGTCAAAGGTCACACACTCGAAATGCG	6.58	5.85	4.37	5.9	2.26	6.72	11.9	9.98	10.5	11	3.83	6.58	2.43	3.34	4.9	6.09	1.84	7.73	4.11	5.29
CGAACGAGGGTATGAGTTGATAGCAAATGCCGAT	-0.386	-0.2	-0.268	-0.396	-0.567	-0.124	0.652	0.353	-0.0706	0.292	0.876	0.397	0.137	0.369	-0.383	-0.238	0.0824	-0.307	0.157	0.117
TCTTGTAGATCAAAGGTGAAGAAAGCCGAAGCCT	0.848	1.05	-0.533	0.994	-0.372	4.04	7.41	7.96	7.36	9.05	2.96	3.53	-0.0532	0.112	0.161	0.885	-0.554	1.86	-0.538	1.49
CCTTACGGGTTACGAGGTTATAGCACGACGAGCG	1.8	2.11	0.0451	1.8	-0.317	3.36	2.89	3.03	0.671	1.8	1.39	2.73	-0.246	1.02	1.32	1.95	0.0657	2.76	0.573	1.58
ATCTCTAGGTAAGACTCAGTTCGGTGAAGAACGC	0.336	0.318	0.624	0.144	0.85	-0.0565	-0.0259	0.127	-0.00912	0.104	2.26	1.24	0.576	0.0505	0.778	0.179	0.754	0.0942	0.985	0.104
AGAACGAGGGTACGCTGAGTTGATAGCAGAGTAG	-0.315	-0.553	-0.621	-0.739	-0.968	-0.00229	0.661	-0.197	-0.127	-0.289	1.48	0.725	0.215	0.0529	-0.458	0.223	0.15	-0.0408	-0.807	0.364
CCTTACCGGTCACGAGGTTATAGCACGACGAGCG	2.69	3.04	2	2	0.699	2.85	2.12	2.07	0.437	1.06	1.09	2.32	0.31	0.533	2.18	1.92	0.733	2.66	1.45	3.73
ATCTTTAGGTAAGACTCAGTTCAGTGAAGAACGC	0.459	0.502	0.392	0.259	0.931	0.478	0.122	0.267	0.146	0.0526	0.866	0.683	1.19	0.877	0.751	1.35	1.56	0.837	1.14	0.585
TCATATAGGTAAAGGTGCAAGTCGAACGATATGA	0.551	0.493	-0.176	0.57	-0.374	2.77	4.36	5.55	4.82	5.79	3.53	3.68	0.688	1.15	0.555	0.241	0.116	0.949	0.796	0.566
CTCGAAAGGTCGTGCTAAGGTGAGTATACCAAAC	5.5	4.12	0.337	3.46	0.12	5.03	3.4	4.54	1.67	3.46	0.626	2.19	0.542	0.415	2.51	3.71	0.449	5.09	0.258	4.05
CCTCAAAGTTCAAGGTAACGTAACAGAAAGCAGC	5.83	5.87	3.49	3.83	1.95	4.85	2.87	3.67	0.99	2.22	0.797	0.928	0.66	0.159	3.58	4.18	2.53	3.49	2.16	5.26
AGTCAAAATTCAGGACGAGGTAACGTAAAGCACG	0.194	-0.186	0.224	-0.188	-0.336	0.0316	0.944	0.294	0.281	0.217	-0.124	0.504	0.875	0.0968	0.59	-0.0686	0.0838	0.591	0.657	0.118
